USP1-UAF1 inh = USP1/UAF1 (human) deubiquitinase inhibition; 390,000 tested, 0.23% active; O94782; recombinant USP1/UAF1, Ub-Rhodamine cleavage fluorescence; Potency, µM (highest dose often 57.1 µM), for the others: top-dose activity change, negative = inhibition, most hits filed as inhibitors; further: potency means the concentration at half of the fitted maximal effect; on the % scale 0 is the no-effect control and ±100 the full control effect; nearly all actives have a fitted effect of over 60% in size
Target sequence (O94782 whole entry, looked up): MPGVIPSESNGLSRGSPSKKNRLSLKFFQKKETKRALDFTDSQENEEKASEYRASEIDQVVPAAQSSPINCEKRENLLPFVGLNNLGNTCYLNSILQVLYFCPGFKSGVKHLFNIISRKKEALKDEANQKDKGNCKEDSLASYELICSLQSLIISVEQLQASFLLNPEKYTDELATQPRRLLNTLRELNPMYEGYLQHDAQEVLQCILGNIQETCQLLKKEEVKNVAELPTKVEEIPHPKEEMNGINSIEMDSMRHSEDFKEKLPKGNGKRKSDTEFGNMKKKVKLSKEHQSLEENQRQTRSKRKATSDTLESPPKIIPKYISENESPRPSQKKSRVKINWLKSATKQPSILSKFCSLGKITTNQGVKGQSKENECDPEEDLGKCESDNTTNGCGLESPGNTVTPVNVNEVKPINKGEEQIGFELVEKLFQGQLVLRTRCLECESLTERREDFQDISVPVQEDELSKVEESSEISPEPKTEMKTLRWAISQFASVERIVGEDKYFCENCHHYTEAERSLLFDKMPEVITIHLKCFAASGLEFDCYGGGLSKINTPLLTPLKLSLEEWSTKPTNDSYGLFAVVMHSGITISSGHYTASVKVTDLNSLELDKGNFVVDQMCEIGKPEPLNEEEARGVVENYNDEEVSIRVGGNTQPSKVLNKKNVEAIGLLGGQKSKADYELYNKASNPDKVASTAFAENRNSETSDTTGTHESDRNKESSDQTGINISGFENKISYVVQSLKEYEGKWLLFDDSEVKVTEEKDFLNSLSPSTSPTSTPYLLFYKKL
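In this screen, compounds sit with the deubiquitinase complex (1nM) for 15 min at room temperature before Ub-Rho is added at 150nM final. Fluorescence rise is then followed for 6 reads every 60 seconds.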
IL-1B inflam inh = inhibitors of inflammasome signaling (IL-1 beta secretion). THP-1 LPS/ATP IL-1B secretion, AlphaLISA, 16 h; stronger effect = lower value. activity change, % at 57.5 µM. 360,000 tested, 4.7% active. AID 743279; in the data active means activity change below about -50%; inconclusive means mostly about -30% to -49%; further: on the % scale 0 is the no-effect control and ±100 the full control effect
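THP-1 cells pretreated 1 hr with compounds (up to 57.5 uM final), then stimulated with LPS (250 ng/mL final) plus ATP (1.25 mM final); secreted IL-1B measured by AlphaLISA after 16 hr, decreased signal indicating inhibition.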
USP2a inh = inhibitors of human ubiquitin-specific protease USP2a; 330,000 tested, 0.01% active; Potency, µM (series often up to 38.3 µM), without a hit: top-dose activity change, negative = inhibition, most hits filed as inhibitors; USP2 core, Ub-CHOP2 coupled fluorogenic reporter, 485/531;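 further: potency means the concentration at half of the fitted maximal effect; plate controls were DMSO wells for no effect and full inhibition by NEM control for full effect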
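Deubiquitinase activity read as fluorescence (485/531 nm) after Ub-CHOP2 cleavage activates the enterokinase reporter on its substrate; USP2 core 10nM, Ub-CHOP2 and substrate 25nM each, 30min compound preincubation then 60min RT; data normalized to NEM, curves fitted.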
ATXN2 expr inh = reduces ATXN2 reporter expression in HEK-293 cells; HEK-293 ATXN2-luciferase reporter, luminescence, 24 h; Potency, µM (top dose mostly 57 µM), without a hit: at the top dose activity change, negative = inhibition, most hits filed as inhibitors; 360,000 tested, 0.72% active; further: potency means the concentration at half of the fitted maximal effect; on the % scale 0 is the no-effect control and ±100 the full control effect; nearly all actives have a fitted effect of over 55% in size
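qHTS (up to 57 uM final) was run with 24 h compound exposure of reporter cells at 37 °C. Each well was multiplexed: SteadyGlo luminescence measured ATXN2-luciferase expression after a fluorogenic Gly-Phe-AFC viability readout (25 uM final).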
ATXN viability = viability counter-screen for ATXN expression inhibitors | S2 cells (HEK-293 line with an ATXN2-luciferase reporter) viability, CellTiter-Fluor protease fluorescence, 24 h | Potency, µM (series often up to 56.7 µM), hits mostly cytotoxic | 400,000 tested, 0.49% active; further: potency means the concentration at half of the fitted maximal effect; nearly all actives have a fitted effect of over 40% in size
* = called active by the depositor; ! = not active in a repeat; [ ] = dose if it differs, or a comment. In the library only some 4.8% were active in any assay of this set; here they are far more common. Unless noted, the call rests on the fitted dose curve; in most records, active means well fitted curve in the direction sought with a large enough effect; inconclusive means small, poorly fitted or top-dose-only effect, or another doubt; inactive means no such curve, though single readings can be large; an effect the other way counts as inactive or inconclusive.

CCOc1ccc(CNC(=O)CSc2nnc(C)c3c(C)n(-c4ccccc4)nc23)cc1 was read as USP1-UAF1 inh inconclusive, ATXN2 expr inh -25.5% and ATXN viability inactive.
O=C(NCc1ccco1)/C(=C/c1ccc(C(F)(F)F)cc1)c1nc2ccccc2[nH]1 was read as USP1-UAF1 inh -8.3%, IL-1B inflam inh -73.4*, USP2a inh -2.7%, ATXN2 expr inh 28.3% and ATXN viability inactive.
`CCOC(=O)c1nnn(C(CC)C(=O)Nc2ccc(F)cc2)c1C(=O)OCC` (centres undefined) gave USP1-UAF1 inh -6.2%, ATXN2 expr inh 4.9% and ATXN viability inactive.
For CCOC(=O)CN1CCCC1=O the results were ATXN2 expr inh 11.7% and ATXN viability inactive.
For CC1CCN(CCCNC(=O)c2cc3c(Cl)nc4ccccc4c3s2)CC1 the results were USP1-UAF1 inh -23.8%, IL-1B inflam inh -69.8* and USP2a inh -3.3%.
CCN(CC(=O)Nc1c(F)cccc1F)C(=O)/C=C/c1ccc(S(=O)(=O)N2CCCCCC2)cc1 was read as USP1-UAF1 inh 1.5%, IL-1B inflam inh -58.4*, USP2a inh -8.9%, ATXN2 expr inh -14.5% and ATXN viability inactive.
`CCCCCC(=O)Nc1ccc(NC(=O)c2cc3ccccc3o2)c(OC)c1` gave USP1-UAF1 inh 11.0%, ATXN2 expr inh inconclusive and ATXN viability inactive.
Cc1ccc(NC(=S)NCc2ccc3c(c2)cc(C)n3C)c(C)c1 was read as USP1-UAF1 inh -25.5%, IL-1B inflam inh -2.4, USP2a inh -1.2% and ATXN viability inconclusive.
Screening O=C(Cn1sc2ccccc2c1=O)Nc1ccccc1 returned USP1-UAF1 inh -6.4%, IL-1B inflam inh -104.2* and ATXN2 expr inh 35.5µM*.
For CC(=O)NC(c1ccco1)c1cc(F)c2cccnc2c1O (centres undefined) the results were USP2a inh -1.2%, ATXN2 expr inh inconclusive and ATXN viability 14.1µM*.
Screening O=C(CSc1nnc(Cc2ccccc2)o1)Nc1ccc(N2CCOCC2)cc1 returned USP1-UAF1 inh -20.2%, IL-1B inflam inh 0.0, USP2a inh 4.4%, ATXN2 expr inh 1.3% and ATXN viability inactive.
Cc1ccc(N(C(=O)c2snc(C(N)=O)c2N)C(C(=O)NCc2ccccc2)c2ccncc2)c(C)c1 (centres undefined) was read as USP1-UAF1 inh -22.6%, IL-1B inflam inh -51.0*, USP2a inh 2.3%, ATXN2 expr inh 19.0% and ATXN viability inactive.
CCCCCCCC(=O)OCC(O)CO (centres undefined) was read as USP1-UAF1 inh -26.3%, IL-1B inflam inh -6.0, USP2a inh 0.8%, ATXN2 expr inh -0.5% and ATXN viability inactive.
For CN(C)CCNC(=O)C(c1ccccc1)c1ccccc1 the results were USP1-UAF1 inh -20.5%, IL-1B inflam inh -14.8, USP2a inh 1.1% and ATXN viability inactive.
CCc1nnc2c(Nc3ccc(N(CC)CC)cc3C)nc3ccccc3n12 was read as USP1-UAF1 inh -20.9%.
For O=C1C(Cl)=C(Nc2ccccc2)C(=O)c2ccccc21 the results were USP1-UAF1 inh -25.1%, IL-1B inflam inh -107.0*, USP2a inh 2.5%, ATXN2 expr inh inconclusive and ATXN viability 28.2µM*.
`COc1cc(/C=C2\SC(=S)N(CCC(=O)Nc3cccc(O)c3)C2=O)cc(OC)c1OC` gave USP1-UAF1 inh -8.3%, IL-1B inflam inh -98.3*, USP2a inh 0.4%, ATXN2 expr inh -24.6% and ATXN viability inconclusive.
For CCc1cc(C(=O)c2ccc(C)cc2)c(NC(=O)CCl)s1 the results were USP1-UAF1 inh -23.2%, IL-1B inflam inh -98.0*, USP2a inh -10.0% and ATXN2 expr inh inconclusive.
Screening C=CC[C@H](CC(=O)N(CCO)Cc1ccccc1)C(=O)N[C@@H](C)COC(=O)[C@H](CC=C)CC(=O)OC(C)(C)C returned USP1-UAF1 inh -24.8%, IL-1B inflam inh 5.0, USP2a inh 3.7%, ATXN2 expr inh -6.5% and ATXN viability inactive.
For Cc1ccc(S(=O)(=O)N2C[C@H]3C(=O)C[C@@H](c4ccccc4)N(S(C)(=O)=O)[C@H]3C[C@H]2c2ccccc2)cc1 the results were IL-1B inflam inh -91.6*, ATXN2 expr inh inconclusive and ATXN viability inconclusive.
Screening OCCN1CCN(C2CCC(c3ccc(F)cc3)c3ccc(F)cc32)CC1 (centres undefined) returned USP1-UAF1 inh -16.8%, IL-1B inflam inh -75.7*, ATXN2 expr inh 25.1µM* and ATXN viability inconclusive.
`COc1ccc(CN2CCN(C(c3ccc(F)cc3)c3ccc(F)cc3)CC2)c(OC)c1OC` gave USP1-UAF1 inh -16.0%, IL-1B inflam inh -23.7, ATXN2 expr inh 39.8µM*! and ATXN viability inconclusive.
For COc1ccc2[nH]c3c(c2c1)CCN1C(=O)C(CC(=O)NCCC2=CCCCC2)C[C@H](C(=O)N2CCOCC2)[C@@]31C (some centres undefined) the results were USP1-UAF1 inh -26.2%, IL-1B inflam inh -12.5, USP2a inh 3.0%, ATXN2 expr inh 0.0% and ATXN viability inactive.
`O=C(CCSCc1ccccc1Cl)N1CCN(c2ccc(F)cc2)CC1` gave USP1-UAF1 inh -17.0%.
For C=CCSc1nnc(-c2cc3c(C(F)(F)F)nn(C)c3s2)n1C the results were USP1-UAF1 inh -9.2%, IL-1B inflam inh -13.3, USP2a inh -0.2%, ATXN2 expr inh 1.5% and ATXN viability inactive.
For COc1ccc(-c2nc3ccc(Cl)cn3c2Cc2cccc(Cl)c2)cc1OC the results were IL-1B inflam inh -17.6, ATXN2 expr inh 9.5% and ATXN viability inconclusive.
O=C(NCc1nnnn1-c1ccc(F)cc1)c1ccc2ccccc2c1 was read as USP1-UAF1 inh -19.2%, IL-1B inflam inh -18.0 and ATXN viability inactive.
`O=C(NC(=S)Nc1ccc(Cc2ccncc2)cc1)c1ccccc1Cl` gave USP1-UAF1 inh -3.3%, IL-1B inflam inh -20.9, USP2a inh 0.3%, ATXN2 expr inh -2.4% and ATXN viability inactive.
For O=C(O)C1Nc2c(cccc2C(F)(F)F)C2C=CCC12 (centres undefined) the results were USP2a inh 5.5%.
Screening COC(=O)Cn1cc(C(=O)C(C)(C)C)c2ccccc21 returned USP1-UAF1 inh -20.8%, IL-1B inflam inh -73.5*, USP2a inh 1.5%, ATXN2 expr inh -16.7% and ATXN viability inconclusive.

Source: PubChem (National Center for Advancing Translational Sciences (NCATS))
